Inconclusive results are not listed. Values without a mark were called inactive. Calls follow the shape of the dose curve; as a rule, active = well fitted curve in the direction sought with a large enough effect; inconclusive = small, poorly fitted or top-dose-only effect, or another doubt; inactive = no such curve, though single readings can be large or run the other way.
These compounds were tested against Polyunsaturated fatty acid lipoxygenase ALOX15 (Homo sapiens) (UniProt P16050) (assay: Counterscreen qHTS for inhibitors of human arachidonate 12S-lipoxygenase (ALOX12): ALOX15 Assay). Conditions: purified ALOX15 enzyme activity; series mostly up to 110 µM; activity change, negative = inhibition: at the top concentration.
Polyunsaturated fatty acid lipoxygenase ALOX15 (Homo sapiens), sequence (P16050 whole entry, looked up): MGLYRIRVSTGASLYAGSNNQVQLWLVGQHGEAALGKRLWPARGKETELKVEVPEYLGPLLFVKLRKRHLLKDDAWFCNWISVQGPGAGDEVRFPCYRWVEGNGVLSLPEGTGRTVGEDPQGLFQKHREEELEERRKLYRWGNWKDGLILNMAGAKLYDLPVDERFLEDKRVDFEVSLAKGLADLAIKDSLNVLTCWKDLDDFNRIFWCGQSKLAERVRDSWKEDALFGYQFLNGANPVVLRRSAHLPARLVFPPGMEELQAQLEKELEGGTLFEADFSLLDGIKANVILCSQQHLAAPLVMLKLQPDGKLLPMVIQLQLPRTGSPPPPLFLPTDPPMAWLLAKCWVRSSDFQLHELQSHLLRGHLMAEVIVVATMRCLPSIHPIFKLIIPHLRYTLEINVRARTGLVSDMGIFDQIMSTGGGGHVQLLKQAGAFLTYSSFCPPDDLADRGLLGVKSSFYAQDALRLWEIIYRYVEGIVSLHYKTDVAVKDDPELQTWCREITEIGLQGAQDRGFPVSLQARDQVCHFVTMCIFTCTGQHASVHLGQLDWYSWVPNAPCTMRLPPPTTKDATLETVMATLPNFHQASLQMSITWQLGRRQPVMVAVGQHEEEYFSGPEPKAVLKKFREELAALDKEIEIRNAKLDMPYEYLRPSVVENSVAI
Method in brief: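 Xylenol orange–ferric complex formation, read as the 573 nm to 405 nm absorbance ratio, tracks product from 50 uM arachidonic acid turned over for 30 min at RT. Enzyme is 40 nM ALOX15, pH 7.5 HEPES buffer, compound-preincubated 15 min.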
Also: 0% is about no effect.

| Compound | activity change, negative = inhibition |
| --- | --- |
| CC(=O)N1CCCN(c2ncnc3c2CN(C2CCNCC2)C(=O)CN3C)CC1 | -22.9% |
| Cn1nc(C2CCCNC2)c2c(C(=O)NC3CC3)cc(C3CC3)nc21 (stereo not drawn) | -5.86% [at 146 µM] |
| CNCc1cccn1C | -3.02% [at 233 µM] |
| CCC(=O)N1Cc2ccccc2CC2(CCCCN2CC2CCNC2)C1 (stereo not drawn) | -2.21% |
| Cc1cc(C(=O)NCc2ccncc2)c2c(C3CCNCC3)noc2n1 | -20.4% |
| CC(=O)Nc1ccc(CN2CC3(C2)C(=O)Nc2ccccc23)cc1 | -5.88% [at 146 µM] |
| O=C1NCc2ccccc2CC12CCN(Cc1ccnc3ccccc13)CC2 | -17.8% |
| Cc1cc(Cl)ccc1-c1ccccc1CN | 12.3% [at 146 µM] |
| COc1ccc(N2CC3CCC(C2)N3C(C)=O)cc1 | -12% [at 146 µM] |
| O=C(NC1CCCC1)c1cc(C2CC2)nc2onc(C3CCCN3)c12 (stereo not drawn) | -4.93% [at 146 µM] |
| COc1cccc(N2C(=O)NC(=NC3CCCC3)C23CCCN([S+](=O)([O-])c2ccccc2)C3)c1 (stereo not drawn) | -22.7% |
| COc1cccc([S+](=O)([O-])N2CCCC3(CC(c4cccnc4)=NO3)C2)c1 (stereo not drawn) | -25.2% |
| O=C1NCc2ccccc2CC12CCN(Cc1ccc3ccccc3c1)C2 (stereo not drawn) | -29.2% |
| COc1cc(CN2CCCCC23Cc2ccccc2CNC3=O)ccc1F (stereo not drawn) | -15.7% |
| O=C(O)c1cccc(-c2cncc(C(=O)O)c2)c1 | -28.7% [at 146 µM] |
| CN1CC(=O)N(C2CCCNC2)Cc2c(NCCc3ccccc3F)ncnc21 (stereo not drawn) | -11% |
| Cc1ccc(CN2CCCC23Cc2ccccc2CNC3=O)cc1 (stereo not drawn) | 8.05% [at 146 µM] |
| Cc1cc(C)cc(CN2CCC3(Cc4ccccc4CNC3=O)C2)c1 (stereo not drawn) | -8.12% [at 146 µM] |
| O=C1c2ccccc2CN1C1CCN(Cc2cccc3ccccc23)CC1 | -4.22% |

| Compound | activity change, negative = inhibition |
| --- | --- |
| COc1ccc(OC)c([S+](=O)([O-])c2nnn3c2nc(NCc2ccc(F)cc2)c2ccccc23)c1 | -17.2% |
| CN(c1ccc(Cl)c(Cl)c1)C1CNC1 | -16.7% [at 146 µM] |
| c1ccc2c(c1)COC1(CCNC1)CN2CC1CCCC1 (stereo not drawn) | 0.378% [at 146 µM] |
| CCCN1CCC2(CC1)Cc1ccccc1CN(C(=O)C(C)C)C2 | -2.08% [at 146 µM] |
| CNC(=O)c1cn2c(n1)CN([S+](C)(=O)[O-])CC2 | -5.06% [at 146 µM] |
| CC(=O)Nc1ccc(CN2CCCC23Cc2ccccc2CN(C(=O)CCC(=O)O)C3)cc1 (stereo not drawn) | -10.9% |
| O=C(c1cn2c(n1)CN([S+](=O)([O-])c1cccc(C(F)(F)F)c1)CC2)N1CCOCC1 | -11.9% |
| CN1CC(=O)N(c2ccc(Cl)cc2)Cc2c(NC3CCNCC3)ncnc21 | -20.7% |
| O=C(c1cc(C2CC2)nc2onc(C3CCCNC3)c12)N1CCCCC1 (stereo not drawn) | -12.1% [at 146 µM] |
| CN1CC(=O)N(c2cccc(F)c2)Cc2c1ncnc2N1CCC(F)CC1 | -12.8% |
| CCOCCNc1ncnc2c1CN(C1CCCNCC1)C(=O)CN2C (stereo not drawn) | -14.8% |
| NCc1ccc(-c2cccc(Cl)c2)cc1 | 26.5% [at 146 µM] |
| CCC(=O)N1Cc2ccccc2CC2(CCN(Cc3ccncc3)CC2)C1 | -9.79% |
| O=C(c1ccncc1)N1CCC(c2nnc3n2CCNC3)CC1 | -35.4% [at 146 µM] |
| CCOCCCNc1ncnc2c1CN(C1CCCNC1)C(=O)CN2C (stereo not drawn) | -10.3% |
| O=[S+]([O-])(c1ccccc1)N1CC(Oc2ccc3c(c2)OCO3)C1 | -9.22% [at 146 µM] |
| COc1ccc(N2CC3CCC(C2)N3CC(C)C)cc1 | 3.97% [at 146 µM] |
| O=C1NCc2ccccc2CC12CCCN2CC1=CCCCC1 (stereo not drawn) | -8.99% [at 146 µM] |
| NCCCC(=O)N1CCC2(CC1)CC(NC(=O)CN)c1ccccc12 (stereo not drawn) | -21% |
